# Screening data as filed in PubChem.
# CatB block – human cathepsin B inhibitors, primary screen, biochemical, fluorogenic substrate. P07858. purified cathepsin B, fluorescence. inhibition, %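 (tested at 10 µM)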. 63,000 compounds, 0.1% hits. AID 453, 2006; in the data active means inhibition above about 21%;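 further: 0% = enzyme with no compound and 100% = no enzyme blank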
# CatS block – inhibitors of human cathepsin S, biochemical, compound mixtures; recombinant cathepsin S, AMC dipeptide fluorescence, pooled mixtures; 62,000 compounds, 0.06% hits; P25774; inhibition, %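 (tested at 5 µM per compound within 10-compound mixtures)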; in the data active means inhibition above about 32%, passing the limit was not always enough;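 further: 0% = enzyme without compound and 100% = blank without enzyme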
# Cathepsin G inh – human cathepsin G inhibitors, primary screen, biochemical, pooled compound mixtures, AMC fluorescence. purified enzyme, AMC-tetrapeptide fluorescence. inhibition, % at 5 µM (by protocol). 62,000 compounds, 0.2% hits;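 active means inhibition above 20% in each of the two mixture wells holding the compound; inactive means inhibition of 20% or less in either well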;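 further: 0% = enzyme control without mixture and 100% = blank lacking enzyme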
# Target sequence (P08311 21-244 limits assumed): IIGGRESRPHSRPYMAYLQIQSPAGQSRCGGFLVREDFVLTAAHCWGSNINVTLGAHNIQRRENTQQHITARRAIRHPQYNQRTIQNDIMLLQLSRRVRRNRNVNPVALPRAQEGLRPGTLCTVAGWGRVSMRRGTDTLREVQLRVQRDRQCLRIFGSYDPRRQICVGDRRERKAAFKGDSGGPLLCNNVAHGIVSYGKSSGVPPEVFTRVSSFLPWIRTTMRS
# C1s inh – complement C1s protease inhibitors, primary screen, biochemical, 10-compound mixtures; Complement C1s subcomponent (Homo sapiens), P09871; purified C1s, fluorogenic AMC substrate, pooled mixtures; mean inhibition % of two 10-compound mixtures (active compounds read high), % at 5 µM (by protocol); 62,000 compounds, 0.16% hits; AID 538, 2006;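 active means inhibition above 20% in each of the two 10-compound mixture wells holding the compound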;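 further: 0% = enzyme wells lacking compound mixture and 100% = no-enzyme blank wells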
# CatB mix inh – cathepsin B inhibitors from pooled compounds, primary screen, biochemical, compound mixtures, AMC fluorescence; P07858; 62,000 compounds, 0.06% hits; Purified cathepsin B, AMC dipeptide fluorescence; inhibition, %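 (ten-compound pools at 5 µM per compound and 50 µM total)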; in the data active means inhibition above about 22%, passing the limit was not always enough;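 further: 0% = enzyme without compound and 100% = no enzyme blank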
# CatL block – inhibitors of human cathepsin L, biochemical; Procathepsin L (Homo sapiens), P07711; purified cathepsin L, fluorogenic substrate, fluorescence; inhibition, %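 (tested at 10 µM)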; 58,000 compounds, 0.17% hits; in the data active means inhibition above about 45%;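 further: 0% = enzyme with no compound and 100% = no enzyme blank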
# Active calls of the source: *. The list is not random: actives were taken first. Their share in the collection is about 0.54%.
SMILES,CatB block,CatS block,Cathepsin G inh,C1s inh,CatB mix inh,CatL block
N#Cc1nc(N2CCOCC2)nc(N2CCOCC2)n1,9,32*,10,17,8,67*
O=C(Oc1ccc(Cl)cc1N1C(=O)CCC1=O)c1ccco1,3,-5,20,26*,8,15
CCC(C(=O)O)n1nnc(-c2ccc(-c3ccc(OC)cc3)cc2)n1 (stereo not given),-3,4,0,-1,0,66*
COc1ccc(N2CCC(CNC(=O)Nc3ccc(C)c(C)c3)C2)cc1 (stereo not given),41*,4,7,-7,1,-4
COCCNC(=O)C(OC(=O)c1cccs1)c1ccccc1 (stereo not given),3,12,6,-6,5,11
